# Experimental data taken from PubChem BioAssay AID463173 (ICCB-Longwood Screening Facility, Harvard Medical School, 2010).
# Among all 52,000 compounds or so, about 1,700 (3.3%) were called active. Rule as the data show it: active = survival mostly below about 52% (no sharp cut-off); inactive = mostly above about 56%. Only a selection was taken, and actives are over-represented in it overall.
# Tested on: Wild type
# Test: S. aureus survival, RN4220 and DeltatarO strains – OD600, teichoic acid synthesis inhibitors, primary screen (AID 463173)
# Conditions: S. aureus RN4220 wild type/DeltatarO growth, OD600, 18 h, stronger effect = lower value, screened at 18.75 µg/mL (by protocol)
row,SMILES,survival
1,C=CCC(CC=C)(CNC(=O)C(=O)Nc1ccc(Br)cc1)c1ccc(OC)c(OC)c1,90% (inactive)
2,COc1ccccc1CNC(=O)c1ccc2c(c1)N(Cc1cccc(C)c1)C(=O)c1ccccc1S2(=O)=O,90% (inactive)
3,CCC(c1nnnn1C1CCCC1)N1CCN(Cc2ccccc2)CC1 (centres undefined),104% (inactive)
4,COc1ccc(OCCCn2c(C3CC(=O)N(c4ccc(F)cc4)C3)nc3ccccc32)cc1 (centres undefined),85% (inactive)
5,CC(C)(C)NSc1nc2ccccc2s1,68% (inactive)
6,Cc1ccc2nc(-c3ccccc3F)c(Nc3ccc(Cl)cc3)n2c1,11% (active)
7,O=C(Nc1cccc(C(=O)OCc2cc(=O)n3c4c(sc3n2)CCCC4)c1)c1cccc(Cl)c1,73% (inactive)
8,Cc1cc(C)n(CCc2nc3c4ccccc4nc(N4CCN(c5cccc(C)c5C)CC4)n3n2)n1,74% (inactive)
9,Cc1ccc(NC(=O)c2c(NC(=O)C(F)(F)F)sc3c2CCCCC3)cc1,-3% (active)
10,O=C(c1cnc(N2CCCCC2)c2ccccc12)N1CCN(c2cccc(Cl)c2)CC1,68% (inactive)
11,CCOc1ccc(C(=O)N(Cc2nc(-c3cccc(C)c3)no2)C(C)C)cc1,2% (active)
12,CCCCN(C)C(=O)CSc1c2c(nc3ccc(Cl)cc13)CCCC2,-2% (active)
13,O=C(Cc1cccs1)NC1CC(=O)N(c2ccc(F)cc2)C1 (centres undefined),95% (inactive)
14,O=C(Nc1ccccc1C(F)(F)F)c1cc(-c2ccc3c(c2)OCCO3)on1,113% (inactive)
15,Cc1cccc(N2CCN(C(=O)c3cc(S(=O)(=O)N4CCC(C)CC4)cn3C)CC2)c1C,49% (inactive)
16,CC(=O)N1CCc2c(sc3c2c(=O)n(Cc2ccccc2)c(=O)n3Cc2ccccc2Cl)C1,98% (inactive)
17,COc1ccc(/C=C/C(=O)Nc2ccc(Cl)c(Cl)c2)cc1,80% (inactive)
18,CCOc1ccc(-c2c(C)nn3c(C)c(C(=O)Nc4cc(C)cc(C)c4)cnc23)cc1OCC,133% (inactive)
19,Cc1ccccc1C(=O)Nc1ccc(OCc2cc(=O)n3cccc(C)c3n2)cc1,72% (inactive)
20,COC(=O)c1c(NC(=O)c2cccs2)sc2c1C(C(=O)OC)CC2 (centres undefined),104% (inactive)
21,CCOc1ccccc1NC(=O)c1cc2ccc3cccnc3c2[nH]1,10% (active)
22,O=c1c(NCCc2ccc(Cl)cc2)nccn1-c1ccccc1,14% (active)
23,Cc1ccc(NC(=O)CSc2nccn2C2CCCC2)cc1Cl,125% (inactive)
24,CCOC(=O)CN(Cc1ccccc1)C(C(=O)NC1CCCCC1)c1ccccc1 (centres undefined),-2% (active)
25,O=S(=O)(c1cc(Cl)ccc1Cl)N1CCCC1,78% (inactive)
26,Cc1ccc(CNC(=O)c2cc(C3CC3)nc3c2c(C)nn3-c2cccc(Cl)c2C)cc1,94% (inactive)

row,SMILES,survival
1,COC(=O)c1ccc(NC(=O)CN2C(=O)c3cccc4cccc2c34)cc1,85% (inactive)
2,CCOC(=O)c1noc2ncn(CC(=O)Nc3ccc(F)cc3Cl)c(=O)c12,-6% (active)
3,CCOc1ccccc1CNC(=O)CCc1c(C)nn(-c2ccc(N3CCCC3)nn2)c1C,71% (inactive)
4,CCN(CC)c1ccc(NC(=O)c2sc3ccccc3c2Cl)cc1,15% (active)
5,COc1ccccc1CNc1ccc(-c2nc(-c3ccccn3)no2)cc1[N+](=O)[O-],77% (inactive)
6,CCCn1c2ccccc2c2cnn(CC(=O)N3CCC(C(=O)OCC)CC3)c(=O)c21,87% (inactive)
7,CC(C)c1ccc2occ(CC(=O)Nc3cccc(C(F)(F)F)c3)c2c1,0% (active)
8,COc1ccc(Cl)cc1N=C1NC(=O)CC(C(=O)Nc2ccccc2C(F)(F)F)S1 (centres undefined),71% (inactive)
9,Cc1ccc(C)c(N2CCN(C(=O)c3cc(S(=O)(=O)N4CCCCCC4)cn3C)CC2)c1,77% (inactive)
10,Cc1ccccc1C(=O)Nc1cccc(OCc2cc(=O)n3cccc(C)c3n2)c1,90% (inactive)
11,COc1ccc(S(=O)(=O)N2CCC(n3c(C)nc4cccnc43)CC2)cc1Cl,131% (inactive)
12,CCOc1ccc(NS(=O)(=O)c2ccc3[nH]cc(C(=O)NCc4ccccc4)c(=O)c3c2)cc1,74% (inactive)
13,CN(C)c1ccc(CNC(=O)C2CCN(S(=O)(=O)c3cn(C)cn3)CC2)cc1,-2% (active)
14,Fc1ccc(Nc2ncnc3onc(-c4cccc(Cl)c4)c23)c(F)c1,79% (inactive)
15,O=C(Nc1nnc(S(=O)(=O)N2CCCc3ccccc32)s1)c1ccc(Cl)cc1,19% (inactive)
16,CCn1c(CN2CCCCC2)nc2cc(NC(=O)COc3ccc(C(C)(C)C)cc3)ccc21,97% (inactive)
17,Cc1ccc(-c2ccc(=O)n(CC(=O)NCCc3ccccc3)n2)cc1,65% (inactive)
18,Cc1ccc(Cn2c(SCC(=O)NCc3ccccc3)nc3ccsc3c2=O)cc1,76% (inactive)
19,COc1ccc(CCC(=O)NCc2nc3cccnc3n2Cc2ccc(F)cc2)cc1,123% (inactive)
20,COc1cccc(-c2cn3ncsc3n2)c1,80% (inactive)
21,Cc1cccc(-c2nc3ccccc3o2)c1,119% (inactive)
22,CCn1c(=O)cc(OCC(=O)N(C)c2cc(Cl)ccc2C)c2ccccc21,62% (inactive)
23,Cc1cc(C)cc(Oc2nc3c(C)cccn3c(=O)c2/C=C(\C#N)c2nc3ccccc3[nH]2)c1,69% (inactive)
24,O=c1c2ccccc2nc(N2CCN(c3cccc(Cl)c3)CC2)n1-c1ccccc1,81% (inactive)
25,Cc1cccc(-c2nc(CCNC(=O)Cc3ccc(F)cc3)cs2)c1,14% (active)
26,CCc1ccc(-n2c(=O)c3c(C)c(C(=O)N(C)C)sc3n(Cc3cccc(C)c3)c2=O)cc1,80% (inactive)

row,SMILES,survival
1,O=C(c1cccs1)c1cn(CCOc2ccccc2Cl)c2ccccc12,80% (inactive)
2,Cc1nc2ccn(Cc3cccs3)c(=O)c2cc1C(=O)NCc1ccccc1,73% (inactive)
3,CCCNC(=O)Cn1nc(-c2ccc(C)cc2)c2cnc3ccc(CC)cc3c21,10% (active)
4,COc1ccc2[nH]c(=O)c(CN(CCCN3CCOCC3)C(=O)Nc3ccccc3)cc2c1,102% (inactive)
5,Cc1cccc(-c2nc(CCNC(=O)c3ccc(Br)o3)cs2)c1,69% (inactive)
6,CCOC(=O)c1cnc2ccc(C)cc2c1Nc1ccc(OCc2ccccc2Cl)cc1,4% (active)
7,COc1ccc(-c2nnc(SCC(=O)NCCC(C)C)nc2-c2ccc(OC)c(OC)c2)cc1OC,71% (inactive)
8,CCc1ccc(CNc2ncc(-c3cccc(OC)c3)n2C)cc1,4% (active)
9,Cc1cccc(-c2noc(CN(C(=O)COc3ccc(Br)cc3C)C(C)C)n2)c1,30% (inactive)
10,COc1ccccc1Nc1cc(C)nc2nc(-c3ccccc3)nn12,14% (active)
11,COc1ccc(-c2cc(C(F)(F)F)nc(SCC(=O)NCCc3ccccc3)n2)cc1,140% (inactive)
12,Cc1ccc(-n2c(=O)c3c(C)c(C(=O)N(C)C)sc3n(Cc3ccccc3C)c2=O)cc1C,73% (inactive)
13,COc1ccc(-c2nc(SCC(=O)N3CCN(c4ccc(F)cc4)CC3)n[nH]2)cc1,85% (inactive)
14,Cc1cc2oc(C(=O)Nc3ccc(S(=O)(=O)N4CCCCCC4)cc3)cc(=O)c2cc1C,80% (inactive)
15,Cc1ccc(OCc2nc3ccccc3n2Cc2ccccc2Cl)cc1,7% (active)
16,COc1ccc(NC(=O)C2CCCN(S(=O)(=O)c3c(C)[nH]c(=O)[nH]c3=O)C2)cc1OC (centres undefined),130% (inactive)
17,CCOc1ccc(NC(=O)C(=O)NCCc2sc(-c3ccc(C)cc3)nc2C)cc1,55% (inactive)
18,Cc1ccccc1NC(=O)c1cc2c(-c3ccccc3)nn(-c3ccccc3)c2s1,86% (inactive)
19,Cc1ccc(CN2CCC(CNC(=O)Nc3ccc(C)c(C)c3)C2)cc1 (centres undefined),94% (inactive)
20,CCN1CCOC(=O)C1CC(=O)Nc1ccc(Br)cc1 (centres undefined),38% (inactive)
21,COC(=O)Cn1c(C(O)c2ccccc2)nc2ccccc21 (centres undefined),97% (inactive)
22,O=C(CSc1nnc(-c2ccncc2)n1-c1ccccc1)Nc1ccc(F)cc1,72% (inactive)
23,Cc1ccc(C(=O)Nc2ccc(-n3c(C)nc4ccccc4c3=O)cc2)cc1[N+](=O)[O-],121% (inactive)
24,O=C(NCCc1nc2ccccc2n1CCCOc1ccc(Cl)cc1)C1CCCCC1,10% (active)
25,S=c1nc[nH]c2c1oc1ccccc12,96% (inactive)
26,CCOC(=O)c1ccc(N2C(=O)c3n[nH]c(-c4cccs4)c3C2c2ccc(C)cc2)cc1 (centres undefined),66% (inactive)

row,SMILES,survival
1,Cc1cc(C)cc(OCc2cc(=O)n3c(-c4ccccc4)csc3n2)c1,88% (inactive)
2,CCn1c(C(=O)NCc2ccccc2C)cc2oc3ccccc3c21,15% (inactive)
3,CCSc1nc2ccccc2c(OCc2ccccc2Cl)c1C(=O)OC,75% (inactive)
4,COC(=O)c1ccc(NC(=O)CN2CCCN(Cc3ccc(Cl)cc3)S2(=O)=O)cc1,110% (inactive)
5,COc1ccc(Oc2nc3c(c(=O)n(C)c(=O)n3C)n2Cc2ccccc2Cl)cc1,75% (inactive)
6,O=C(CCSCc1cccc(Cl)c1)NCc1ccc(F)cc1Cl,66% (inactive)
7,CN(CC(=O)NCc1ccc(Cl)cc1)S(=O)(=O)c1ccc2c(c1)c(=O)n(C)c(=O)n2C,81% (inactive)
8,CC(C)N(C(=O)Cn1nnc2ccccc21)C(C(=O)NCc1ccco1)c1ccccc1 (centres undefined),101% (inactive)
9,Cc1ccc(-n2nnc(-c3nc(-c4cccs4)no3)c2N)cc1C,100% (inactive)
10,CCCSCCCNC(=O)c1cc2n(n1)CCCN(Cc1ccc(C)cc1)C2=O,113% (inactive)
11,O=C(Cn1c(=O)c2ccccc2n(CC(=O)Nc2ccccc2F)c1=O)NCCc1ccccc1,89% (inactive)
12,Cc1ccc(C2C=C(c3ccccc3)Nc3nc(NS(=O)(=O)c4ccccc4)nn32)cc1 (centres undefined),83% (inactive)
13,CSc1ncc(C(=O)NCc2ccc(F)cc2)c(-c2ccccc2)n1,87% (inactive)
14,O=C(O)c1c(-c2ccccc2)oc2ccc(OCc3ccc(Cl)c(Cl)c3)cc12,0% (active)
15,COc1ccc(CNC(=O)C2CCN(C(=O)N3CCOc4ccc(C)cc43)CC2)cc1,80% (inactive)
16,CCN(C(=O)c1cc2c(s1)-c1ccccc1OC2)c1cccc(C(F)(F)F)c1,14% (active)
17,Cc1ccc(CSc2nc3ccncc3n2Cc2nc(-c3ccccc3C)oc2C)cc1,0% (active)
18,Cc1cccc(OCC(=O)N(Cc2cccs2)c2ccc(Cl)cc2)c1C,79% (inactive)
19,Cc1cc(Nc2cccc(F)c2)n2nc(-c3ccco3)nc2n1,69% (inactive)
20,Cc1cc(N2CCCCC2)nc2ccc(NC(=O)c3cccc(F)c3)cc12,46% (inactive)
21,Cc1ccccc1Cn1c(-c2cccs2)nc2ccccc21,26% (active)
22,Cc1ccc(CNC(=O)C(C(C)C)N2Cc3ccccc3C2=O)cc1 (centres undefined),80% (inactive)
23,Cc1ccc(-c2nnc(SCc3ccccc3C)o2)cc1,-4% (active)
24,CC(C)(C)OC(=O)N1CCC(c2c(C(=O)NCCN3CCOCC3)cnn2-c2ccc(F)cc2)CC1,89% (inactive)
25,O=S(=O)(c1ccccc1)c1nc(-c2ccccc2F)oc1N1CCOCC1,77% (inactive)
26,Cc1ccc(-n2ncc3c(NCCC4=CCCCC4)ncnc32)cc1C,131% (inactive)
